JMJD2A Tudor inh – qHTS Assay for Inhibitors of JMJD2A-Tudor Domain; Lysine-specific demethylase 4A (Homo sapiens), O75164; AlphaScreen JMJD2A-Tudor / H3K4me3 peptide binding; Potency, µM (top dose mostly 114 µM), hits mostly inhibitors; hit rate 4.4% among 390,000; AID 504339, 2011; note: nearly all actives have a fitted effect of over 50% in size
HP1b chromo inh – HTS for Inhibitors of HP1-beta Chromodomain Interactions with Methylated Histone Tails; Chromobox protein homolog 1 (Homo sapiens), P83916; AlphaScreen HP1-beta / biotin-H3K9me3 peptide binding; Potency, µM (top dose mostly 114 µM), hits mostly inhibitors; hit rate 0.56% among 390,000; AID 540317, 2011; note: nearly all actives have a fitted effect of over 70% in size
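Compound inhibition of the preformed complex between 50 nM HP1-beta and 50 nM biotinylated H3K9me3 peptide was read by AlphaScreen. Buffer was PBS pH 7.4 with 0.01% Tween-20. Incubations ran 30 min at room temperature, with 10 ug/mL donor/acceptor beads.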
PI5P4Ka inh – qHTS for Inhibitors of phosphatidylinositol 5-phosphate 4-kinase (PI5P4K); Phosphatidylinositol 5-phosphate 4-kinase type-2 alpha (Homo sapiens), P48426; PI5P4Kalpha enzyme, ADP-Glo luminescence, 60 min; active compounds read low; max response, %; hit rate 1.2% among 330,000; active = max response of -50% or lower; inconclusive = between -30% and -50%; inactive = -30% or higher; note: value at the top dose of about 77 µM
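Reactions run in 0.038 M HEPES pH 7.4, 0.28 mM EGTA, 0.1% CHAPS and 5% DMSO, with PI5P4Kalpha, substrate, compound and 5 microM ATP final, one hour at room temperature. Readout is ADP-Glo luminescence.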
G9a inh – qHTS Assay for Inhibitors of Histone Lysine Methyltransferase G9a; Histone-lysine N-methyltransferase EHMT2 (Homo sapiens), Q96KQ7; G9a H3K9 monomethylation, AlphaScreen, 2 h; Potency, µM (titrated, usually from 102 µM), hits mostly inhibitors; hit rate 8.8% among 350,000; AID 504332, 2011; note: nearly all actives have a fitted effect of over 75% in size
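Compounds were preincubated with 20 nM G9a for 15 min, after which biotinylated H3K9 peptide (500 nM) and SAM (20 uM) started a 2 h room-temperature reaction. Monomethylated product was quantified by antibody-based AlphaScreen chemiluminescence.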
BAZ2B inh – qHTS Assay for Inhibitors of BAZ2B. hit rate 4.4% among 360,000. Bromodomain adjacent to zinc finger domain protein 2B (Homo sapiens), Q9UIF8. AlphaScreen BAZ2B-H3K14Ac peptide displacement. Potency, µM (series often up to 114 µM), most hits filed as inhibitors. AID 504333, 2011; note: nearly all actives have a fitted effect of over 60% in size
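BAZ2B (50 nM) with biotin-H3(5-23)K14Ac peptide (50 nM) in PBS pH 7.4, 0.01% Tween-20, preformed 30 min, then compound 30 min at room temperature; top concentration 110uM. AlphaScreen streptavidin donor/nickel chelate acceptor beads (10 ug/mL final), 20 min dark, signal read.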
PLK1 PBD inh – qHTS for Inhibitors of PLK1-PDB (polo-like kinase 1 - polo-box domain): Primary Screen | Serine/threonine-protein kinase PLK1 (Homo sapiens), P53350 | Plk1 PBD binding of FITC phosphopeptide, fluorescence polarization | Potency, µM, actives largely listed as inhibitors | hit rate 2.8% among 360,000 | AID 720504, 2013; note: series mostly up to about 57 µM; nearly all actives have a fitted effect of over 65% in size
A number is an active result; 0 = inactive; ? = inconclusive; - = not tested or not shown; [ ] = remark or other dose. Compounds with a hit are over-represented: about 12% of the library has one in this group of screens. Unless noted, calls come from the whole dose curve; as a rule, active = well fitted curve in the direction sought with a large enough effect; inconclusive = small, poorly fitted or top-dose-only effect, or another doubt; inactive = no such curve, though single readings can be large; an effect the other way counts as inactive or inconclusive.

SMILES | JMJD2A Tudor inh | HP1b chromo inh | PI5P4Ka inh | G9a inh | BAZ2B inh | PLK1 PBD inh
CC(CC(=O)NCc1ccc(Cl)cc1)CC1=NS(=O)(=O)c2ccccc2N1 (configuration not stated) | 0 | 0 | - | 0 | 0 | -
CCOc1cccc(-c2nnc3sc(-c4cccs4)nn23)c1 | 0 | 0 | 0 | 0 | 0 | 0
CC1(C(=O)NS(=O)(=O)c2ccccc2Cl)CCN1C(=O)CCc1ccccc1 (configuration not stated) | - | - | 0 | - | - | 0
Cn1c(=O)n(C)c2cc(NC(=O)COc3ccc(F)cc3)ccc21 | 0 | 0 | 0 | - | 0 | 0
COc1cccc(Nc2ncc3nc(-c4ccccc4)c(=O)n(C[C@H]4CCCO4)c3n2)c1 | - | - | - | 0[12.7 µM] | - | -
CCc1cccc(NC(=O)CCS(=O)(=O)c2ccc3nc(C)sc3c2)c1 | 0 | 0 | - | 11µM | 0 | -
COc1ccc([C@@H]2Sc3ccccc3NC(=O)[C@@H]2O)cc1 | 0 | 0 | 0 | - | - | 0
Cc1ccc(C)c(N(C(=O)CS(=O)CC(=O)Nc2ccc3c(c2)OCO3)C(C)C(=O)NC2CCCC2)c1 (configuration not stated) | 0 | 0 | 0 | ? | 0 | 0
COc1ccc(N2CCN(C(=O)c3ccc4c(c3)CC(c3ccccc3)OC4=O)CC2)cc1 (configuration not stated) | ? | 0 | 0 | 10µM | 40µM | 0
CN(C(=O)CSc1nnc(-c2ccc(OC(F)F)cc2)n1N)C1CCS(=O)(=O)C1 (configuration not stated) | 0 | 0 | 0 | 0[2.33 µM] | 0 | 0
CCC(=O)N(Cc1cc(=O)[nH]c2ccccc12)c1ccc(C)cc1C | 0 | 0 | 0 | 70.8µM | 0 | 0
COc1ccc(C(C(=O)c2ccccc2)c2ccccc2)cc1 (configuration not stated) | - | - | 0 | - | - | 0
CC(C)(NO)/C(=N/O)c1cccs1 | 10µM | 0 | 0 | 7.1µM | 45µM | 0
NC(=S)c1ccc[n+]([O-])c1 | 1.12µM | ? | ? | - | - | 18.9µM
CN1CCN(C(=O)c2ccc(Cn3cc(Cl)cn3)o2)CC1 | 0 | 0 | 0 | 71µM | 0 | 0
CCC(C)(C)n1nnnc1C(c1cc2cc(OC)c(OC)cc2[nH]c1=O)N1CCc2ccccc21 (configuration not stated) | ? | 0 | - | 45µM | 0 | 0
CCCNC(=O)c1c(NC(=O)c2ccccc2)sc2c1CCC(C(C)(C)C)C2 (configuration not stated) | 0 | 0 | - | 0 | 0 | -
C=CCNCc1cc(=O)n2c(-c3ccccc3)csc2n1 | 3.55µM | ? | 0 | ? | 50.1µM | 0
O=C(Nc1ccc2c(c1)OCCO2)Nc1ccc2c(c1)OCO2 | 0 | 0 | 0 | 0 | 0 | 0
Fc1ccc(-n2c(Cc3cccs3)n[nH]c2=S)cc1Cl | 0 | 0 | 0 | 1.78µM | 0 | 0
COc1ccccc1N1CCN(c2ncnc3c2nnn3C)CC1 | 0 | 0 | - | 0 | 0 | -
COc1cc(CNc2ncnc3c2ncn3[C@H]2CN(CCN3CCOCC3)C[C@@H](CO)O2)cc(OC)c1OC | - | - | 0 | - | - | 0
Cc1noc(/C=C/c2ccccc2F)c1S(=O)(=O)N1CCC(C(=O)N(C)Cc2ccco2)CC1 | 0 | 0 | - | 0 | 0 | -
O=C(COc1ccccc1[N+](=O)[O-])Nc1cccc(C(=O)Nc2ccccc2C(=O)O)c1 | ? | 0 | -62.5 | 0 | 0 | 0
Cc1ccc(OCCCCNC(C)c2ccccc2)c(C)c1 (configuration not stated) | 20µM | 0 | 0 | 11µM | ? | 0
O=C(NC(=S)Nc1cccc(F)c1)c1cccc([N+](=O)[O-])c1 | ? | 0 | 0 | ? | 0 | 0
Cc1ccc2[nH]c(=O)c(CN(Cc3ccccc3)Cc3nnnn3Cc3ccco3)cc2c1 | 0 | 0 | - | - | - | -
O=C1NC(=Nc2ccccc2Cl)S/C1=C\c1ccc(C(=O)O)cc1 | 0 | 0 | -65.2 | 0 | 0 | 0
